# This is a sample that favours compounds with a hit; in the whole collection about 2.8% have one here.
# LDHA block – inhibitors of human lactate dehydrogenase A. P00338. purified LDHA, NADH/diaphorase-resazurin fluorescence; hits give low values. activity change, % (values are at about 110 or 230 µM). 480,000 compounds, 0.15% hits. AID 1347041; in the data active means activity change below about -30%; inconclusive means mostly about -25% to -30%;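 further: plate controls were DMSO wells for no effect and wells without enzyme for full effect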
#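 Resorufin fluorescence (ex540/em590), read at 0 and 20 min after diaphorase/resazurin addition, reports the NADH left after a 5 min room-temperature reaction of 2 nM human LDH5 with 0.06 mM NADH and 0.2 mM pyruvate.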
# PI4K2A block – PI4K2A (human) kinase inhibition; purified PI4K2A, ADP-Glo luminescence, 1 h; hits give low values; AID 1346378; activity change, negative = inhibition, % at 76.9 µM; 420,000 compounds, 0.13% hits; in the data active means activity change below about -50%; inconclusive means mostly about -30% to -49%;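 further: -100% = wells without enzyme as full effect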
#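 ADP-Glo luminescence measured ADP generated by PI4K2A enzyme (4 ug/mL before mixing) with 1.2 mM PI substrate (pre-mix) and 300 microM ATP (pre-mix). Tris pH7.5 buffer with MgCl2, Triton X-100; 1 h reaction at ambient temperature.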
# DRD3 antagonist – D3 dopamine receptor (human) antagonism. P35462. AID 652054. D3R cells, DiscoveRx beta-arrestin luminescence, antagonist mode; hits give low values. max response, negative = inhibition, %. 360,000 compounds, 2.5% hits; in the data active means max response below about -50%; inconclusive means no clear call, values can overlap the other calls; further: on the % scale 0 is the no-effect control and ±100 the full control effect
# Target sequence (P35462 whole entry, looked up): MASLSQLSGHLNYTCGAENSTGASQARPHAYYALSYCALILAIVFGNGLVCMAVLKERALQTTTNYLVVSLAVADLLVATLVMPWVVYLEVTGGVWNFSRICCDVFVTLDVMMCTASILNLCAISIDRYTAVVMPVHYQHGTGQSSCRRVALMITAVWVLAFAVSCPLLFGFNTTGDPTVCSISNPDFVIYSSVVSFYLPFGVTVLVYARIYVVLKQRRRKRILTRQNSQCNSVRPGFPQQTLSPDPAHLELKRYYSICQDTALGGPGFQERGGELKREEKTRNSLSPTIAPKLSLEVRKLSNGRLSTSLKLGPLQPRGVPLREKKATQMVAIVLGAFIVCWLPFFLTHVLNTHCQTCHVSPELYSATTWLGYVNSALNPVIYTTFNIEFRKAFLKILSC
#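 Cells expressing the human receptor were seeded at 1500 cells/well, incubated overnight at 37 degrees C in 5% CO2, then exposed to library compounds with dopamine controls for 90 minutes at 37 degrees C before luminescent detection.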
# RGS4 inh – human RGS4 inhibition. Transcreener GDP fluorescence polarization, RGS4-accelerated GTP hydrolysis. Potency, µM (titrated, usually from 114 µM), for inactives: top-dose activity change, negative = inhibition, hits mostly inhibitors. 390,000 compounds, 0.039% hits. AID 504845; active means well fitted inhibition curve with a large enough effect; inconclusive means small, poorly fitted or top-dose-only effect; inactive means no such curve, though single readings can be large or run the other way; further: potency means the concentration at half of the fitted maximal effect; on the % scale 0 is the no-effect control and ±100 the full control effect; nearly all actives have a fitted effect of over 75% in size
# Target sequence (P49798 whole entry, looked up): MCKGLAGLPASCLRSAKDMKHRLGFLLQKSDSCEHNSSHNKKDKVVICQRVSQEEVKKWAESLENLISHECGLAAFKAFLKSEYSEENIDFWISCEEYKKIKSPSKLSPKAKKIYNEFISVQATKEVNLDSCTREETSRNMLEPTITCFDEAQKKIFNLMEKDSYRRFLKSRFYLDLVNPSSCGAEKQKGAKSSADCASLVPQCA
#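 MLSMR compounds (23 nl, pin-transferred) preincubated 10 min at room temperature with a 500nM (2x) first reagent, then RGS4 at 900nM (2x) plus Transcreener GDP mix added; fluorescence polarization (620/688 nm) read before and after 90 min at 30 °C.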
# DRD3 agonist – D3 dopamine receptor (human) agonism; P35462; AID 652048; max activation, %; D3R DiscoveRx beta-arrestin cells, luminescence, 90 min; 410,000 compounds, 0.58% hits; in the data active means max activation above about 30%; further: 0% is about no effect
#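 Cells at 1500/well, incubated overnight, then treated with pinned compounds (dopamine as control) for 90 min at 37 degrees C. DiscoveRx reagent added for 30 - 60 minutes at room temperature; luminescence read.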
# pAkt inh – Akt phosphorylation inhibition; Neuro2A IGF-stimulated pAkt S473 HTRF, 20 min; hits give low values; activity change, % for hits at 50 µM; AID 651550; 360,000 compounds, 0.32% hits; in the data active means activity change below about -80%; inconclusive means mostly about -51% to -80%; further: on the % scale 0 is the no-effect control and ±100 the full control effect
#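 Single-point screen (50 µM final compound) in Neuro2A cells stimulated 20 min with 6 nM IGF at 37 deg C. After lysis, Ser473-phosphorylated Akt read by HTRF (ex 330 nm, em 615/665 nm) as the 665/615 ratio.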
# * marks the source's active call; other numbers are inactive results; i = inactive; ? = inconclusive; / = not tested or not shown; ! = not active in a repeat; [ ] = dose if it differs, or a comment.
SMILES,LDHA block,PI4K2A block,DRD3 antagonist,RGS4 inh,DRD3 agonist,pAkt inh
COc1cc(OC)cc(-c2sc3ccc(OC)cc3c2C#CC(C)(C)O)c1,10,-5,29,16%,36*,i
O=C(CCCn1c(=S)[nH]c2cc3c(cc2c1=O)OCO3)N1CCN(c2ccc(F)cc2)CC1,-3,-3,51,-18%,36*,i
NNc1nc2sc3c(c2c(=O)[nH]1)CCc1ccccc1-3,-13,4,-55*,-49%,-6,i
O=C1CCSc2c1cccc2C(=O)Nc1ccc(F)cc1Cl,4,/,/,/,/,/
COc1cccc(-c2nnc(SCC(=O)Nc3ccc4c(c3)OCCO4)n2Cc2ccco2)c1,-4,4,?,11%,-6,-114%*
O=C(O)C/C(=C/c1cccc(/C=C(/CC(=O)O)c2nc3ccccc3o2)c1)c1nc2ccccc2o1,-2,/,/,/,/,/
COc1ccc2nc3n(c(=O)c2c1)-c1ccc(Cl)cc1C(=O)NC3Cc1ccc(O)cc1 (configuration not stated),-9,0,4,17%,44*,i
COc1ccc(C(=O)NCc2ccccn2)cc1,-1,-4,-65*,25%,-5,i
O=[N+]([O-])c1cccc(C=Nc2cccc3ccccc23)c1O,1,-2,-11,-46%,-16,i
CC(C(=O)Nc1ccccc1-c1ccccc1)N1CCN(C(=O)c2ccccc2)CC1 (configuration not stated),1,1,-11,8%,0,i
O=C(CCc1ncc(-c2ccccc2Cl)o1)NC1=NCCS1,-18,/,/,/,/,/
O=C(CN1CCCCC1)N1CCCc2c1c(=O)oc1ccc(OCc3ccccc3)cc21,-3,2,-25,-18%,-3,-119%*
CCC(C)n1c(NC(=O)c2ccccc2)c(C#N)c2nc3ccccc3nc21 (configuration not stated),19,-56*,-11,?,-2,i
CCCCNc1c(-c2ccc(OC)c(SC(C)CC)c2)nc2ccc(Cl)cn12 (configuration not stated),6,-1,48,-12%,3,i
CC(C)CCNC(=O)Cn1cc(C#N)c2ccccc21,3,/,/,/,/,/
CC(CC(=O)Nc1ccc(F)cc1)(C(=O)O)c1ccccc1 (configuration not stated),-12,/,/,/,/,/
CCCNCC1COc2ccccc2O1 (configuration not stated),-8,-4,-70*,9%,-44,i
CCCCn1nnnc1C(c1cccc2ccccc12)N1CCN(C/C=C/c2ccccc2)CC1 (configuration not stated),-1,3,-107*,/,-13,i
O=C(c1ccc2c(=O)n(Cc3ccco3)c(=S)[nH]c2c1)N1CCN(c2ccccc2)CC1,-4,2,-50*,-19%,-1,i
Cc1ccc(CNCCC2=CCCCC2)cc1,6,3,-67*,0%,-50,i
COc1cccc(/C=N/Nc2nc(Nc3ccccc3)nc(-n3nc(C)cc3C)n2)c1O,5,2,-141*,-19%,-46,i
Cc1cc(C)c2oc(C(=O)Nc3ccc(S(=O)(=O)N(C)Cc4ccccc4)cc3)cc(=O)c2c1,-3,/,/,/,/,/
CCOc1ccc(CN(CCOC)Cc2cc(=O)n3cc(C)ccc3n2)cc1,7,/,/,/,/,/
COc1cc(/C=N/NC(=O)Cc2ccccc2)ccc1Oc1ccc([N+](=O)[O-])cc1[N+](=O)[O-],-2,7,-24,-32%,-11,i
CCOc1ccc(C(=O)NCC(=O)OCC(=O)Nc2ccc(C)c(S(=O)(=O)N(C)C)c2)cc1,-31*,-6,5,17%,-7,i
SMILES,LDHA block,PI4K2A block,DRD3 antagonist,RGS4 inh,DRD3 agonist,pAkt inh
NC(=O)c1ccc(CNc2cnc3ccccc3n2)cc1,2,/,/,/,/,/
CC(=O)Oc1ccc(C(=O)Nc2ccccc2C(=O)N2CCCCC2)cc1,-2,-1,-57*,-4%,-11,i
CCN(c1ccccc1)S(=O)(=O)c1ccc(N2CCN(c3ccc(OC)cc3)CC2)nc1,-4,2,3,-13%,-1,i
COc1cccc(OCCCCN2CCCCC2)c1,?,4,-83*,30%,-33,/
O=C(CSc1nnc2c(n1)[nH]c1ccc(F)cc12)N1CCOCC1,-3,0,-7,-35%,6,i
Cc1ccc(OCCCCN2CCCCC2)c(C)c1,-7,0,6,24%,-6,i
CC(CNCC1CCCO1)COc1ccccc1 (configuration not stated),-16,15,-79*,-19%[11.4 µM],-18,i
O=C(NNC(=O)c1cccnc1)Nc1ccc(Cl)c(Cl)c1,-3,-7,50,-8%,4,i
CC(/C=C1\SC(=S)N(NC(=O)c2ccncc2)C1=O)=C\c1ccccc1,-3,-12,-11,-13%,-6,i
COC(=O)C1CCN(Cc2cc(=O)oc3cc(C)c(Cl)cc23)CC1,-3,1,4,-3%,95*,i
CCCn1c2c(c(=N)c3c1CCC3)CCCC2,-36*,-7,-13,-6%,-6,i
Oc1ccccc1-c1ccnc2cc(-c3ccccc3)nn12,-6,/,/,/,/,/
COc1ccccc1N1CCN(CCCNC(=O)C2CCCN(c3ncnc4c3nc3n4CCCCC3)C2)CC1 (configuration not stated),1,-4,-104*,-4%,-20,/
CCC(=O)Nc1nn(C)c2nc3c(C)cccc3cc12,-6,0,12,-22%,-5,-113%*
COc1ccccc1NS(=O)(=O)c1cccc(C(=O)NCC(c2ccco2)N2CCCCC2)c1 (configuration not stated),-1,0,-16,29%,-31,i
O=C(Nc1ccc(C2=CN(Cc3ccccc3)CCC2=O)cc1)OCc1ccccc1,-3,-4,31,-4%,52*,i
CCOc1ccc(C(=O)O/N=C(\N)c2ccccn2)cc1,-3,-88*,7,-8%,-5,i
Cc1cc(C(=O)COC(=O)c2cccs2)c(C)n1Cc1ccco1,-33*,/,/,/,/,/
Oc1ccc(-c2ccccc2F)c2cccnc12,7,-7,/,/,/,/
Cc1ccc(NC(=O)NCCN2CCCCC2)cc1,1,-3,-17,-9%,-22,i
COc1ccc(CCNC2CCc3ccccc3C2)cc1 (configuration not stated),-5,-4,?,25%,-9,i
CC1CCN(Cc2ccc(C(=O)O)cc2)CC1,2,/,/,/,/,/
O=C(C1CCCN(Cc2ccccc2F)C1)N1CCCCC1 (configuration not stated),-17,5,-22,-17%,-29,i
